Laboratory results as given in PubChem BioAssay AID1159580 (chemical genetic matrix, 2015).
Where “and” joins values, the source holds several entries; their conditions need not be identical. Equal values may be shown once. The whole screen tested about 5,500 compounds, of which about 2,000 (36%) were called active. Another 18% or so got no clear call; they are omitted. Rule as the data show it: active = normalized growth mostly below about 0.91 (no sharp cut-off); inconclusive = no clear call, values can overlap the other calls; inactive = mostly above about 0.92. The list shows a part of the results.

Assay: chemical genetic growth profiling, strain panel (AID 1159580);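 also: tested at 20 µM; growth read once vehicle control cultures reached saturation at 30 °C; 1 = growth at the plate median or of vehicle wells; lower values mean less growth of the strain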
Conditions: S. cerevisiae deletion strains, growth OD

Measured: normalized growth

CNCCC=C1c2ccccc2CCc2ccccc21
active: locus YAL026C, strain drs2, active compounds read low 0.854
inactive: locus YAL013W, strain DEP1, active compounds read low 1.01 | locus YAL021C, strain ccr4, active compounds read low 0.919 | locus YAL030W, strain snc1, active compounds read low 0.975 | locus YAL040C, strain CLN3, active compounds read low 1.01 | locus YBL061C, strain skt5, active compounds read low 0.983 | locus YBR009C, strain hhf1, active compounds read low 0.989 | locus YBR021W, strain FUR4, active compounds read low 1.02 | locus YBR023C, strain chs3, active compounds read low 0.956 | locus YBR171W, strain sec66, active compounds read low 0.952 | locus YBR229C, strain ROT2, active compounds read low 1.01 | locus YBR231C, strain swc5, active compounds read low 0.996 | locus YBR279W, strain paf1, active compounds read low 0.971 | locus YCL011C, strain gbp2, active compounds read low 0.965 | locus YCL016C, strain dcc1, active compounds read low 0.946 | locus YCL029C, strain bik1, active compounds read low 1.04 | locus YCL061C, strain MRC1 (second series), active compounds read low 0.998 | locus YCL061C, strain MRC1, active compounds read low 0.981 | locus YCL069W, strain vba3, active compounds read low 0.976 | locus YCR088W, strain abp1, active compounds read low 0.978 | locus YDL005C, strain med2, active compounds read low 0.955 | locus YDL035C, strain GPR1, active compounds read low 1 | locus YDL040C, strain nat1, active compounds read low 0.974 | locus YDL074C, strain BRE1, active compounds read low 1.03 | locus YDL101C, strain DUN1, active compounds read low 1.02 | locus YDL134C, strain PPH21, active compounds read low 1.01 | locus YDL185W, strain tfp1, active compounds read low 1.02 | locus YDL192W, strain arf1, active compounds read low 1.02 | locus YDR001C, strain nth1, active compounds read low 0.986 | locus YDR069C, strain doa4, active compounds read low 0.929 | locus YDR101C, strain arx1, active compounds read low 1.03 | locus YDR137W, strain rgp1, active compounds read low 1.1 | locus YDR150W, strain NUM1, active compounds read low 1.01 and 1 | locus YDR159W, strain sac3, active compounds read low 0.955 | locus YDR162C, strain NBP2, active compounds read low 1 | locus YDR195W, strain ref2 1 | locus YDR297W, strain sur2, active compounds read low 0.99 | locus YDR318W, strain mcm21, active compounds read low 1.03 | locus YDR334W, strain swr1, active compounds read low 0.957 | locus YDR335W, strain msn5, active compounds read low 0.963 | locus YDR363W, strain ESC2, active compounds read low 0.951 | locus YDR388W, active compounds read low 1.02 | locus YDR392W, strain spt3, active compounds read low 0.939 | locus YDR502C, strain sam2, active compounds read low 1.03 | locus YEL003W, strain gim4, active compounds read low 0.972 | locus YEL037C, strain rad23, active compounds read low 0.967 | locus YEL061C, strain CIN8 (second series), active compounds read low 0.972 | locus YEL061C, strain CIN8, active compounds read low 1.01 | locus YER002W, strain NOP16, active compounds read low 1.03 | locus YER015W, strain faa2, active compounds read low 0.978 | locus YER016W, strain bim1, active compounds read low 0.97 | locus YER110C, active compounds read low 1.01 | locus YER111C, strain swi4, active compounds read low 0.953 | locus YER155C, strain BEM2 (second series), active compounds read low 0.917 | locus YER155C, strain BEM2, active compounds read low 1 | locus YER167W, strain BCK2, active compounds read low 1 | locus YFR010W, strain ubp6, active compounds read low 0.958 | locus YGL078C, strain dbp3, active compounds read low 1.01 | locus YGL086W, strain mad1, active compounds read low 1.01 | locus YGL167C, strain pmr1, active compounds read low 0.971 | locus YGL173C, strain kem1, active compounds read low 0.968 | locus YGL227W, strain vid30, active compounds read low 0.966 | locus YGL240W, strain doc1, active compounds read low 1.01 | locus YGL248W, strain PDE1, active compounds read low 1.01 | locus YGL253W, strain hxk2, active compounds read low 0.981 | locus YGR078C, strain PAC10, active compounds read low 1.03 and 0.991 | locus YGR135W, strain pre9, active compounds read low 1.02 | locus YGR229C, strain SMI1, active compounds read low 1.03 and 0.97 | locus YGR252W, strain gcn5, active compounds read low 1.14 | locus YHR013C, strain ard1, active compounds read low 0.885 | locus YHR027C, strain rpn1, active compounds read low 0.978 | locus YHR030C, strain SLT2, active compounds read low 1.01 and 0.966 | locus YHR079C, strain IRE1 (second series), active compounds read low 1.03 | locus YHR079C, strain IRE1, active compounds read low 0.974 | locus YHR094C, strain hxt1, active compounds read low 1.01 | locus YHR129C, strain ARP1, active compounds read low 1.01 | locus YHR142W, strain chs7, active compounds read low 0.961 | locus YHR200W, strain rpn10, active compounds read low 1.02 | locus YIL066C, strain RNR3, active compounds read low 1.02 | locus YIL073C, strain SPO22, active compounds read low 1.09 | locus YIL125W, strain kgd1, active compounds read low 1.01 | locus YIR030C, strain dcg1, active compounds read low 1.02 | locus YJL092W, strain hpr5, active compounds read low 0.991 | locus YJL095W, strain BCK1 (second series), active compounds read low 0.965 | locus YJL095W, strain BCK1, active compounds read low 1.01 and 0.961 | locus YJL115W, strain asf1, active compounds read low 0.961 | locus YJL129C, strain trk1, active compounds read low 0.978 | locus YJL134W, strain LCB3, active compounds read low 1.01 | locus YJL154C, strain vps35, active compounds read low 0.973 | locus YJL164C, strain tpk1, active compounds read low 0.978 | locus YJL166W, strain qcr8, active compounds read low 0.989 | locus YJL168C, strain set2, active compounds read low 1.01 | locus YJL187C, strain SWE1 (second series), active compounds read low 1.02 | locus YJR043C, strain POL32, active compounds read low 1.02 | locus YJR066W, strain TOR1, active compounds read low 0.923
